Experimental data published in PubChem BioAssay.
Active and inactive are the calls of the source. Unless noted, the rule behind the calls is not given here.

Legend:
[1] = test system: XIP peptide (Xip251-270) binding; test: XIP fragment 251-270 binding compounds – biochemical, small-molecule microarray, fluorescence 635/667 nm, 0.1 µg/mL protein, primary screen (AID 1182); conditions: fluorescent protein binding, 635 nm, higher = more signal, called active from +8 up or from −8 down
XIP peptide (Xip251-270) = test: compounds binding XIP fragment 251-270 – biochemical, small-molecule microarray, fluorescence 635/667 nm, 0.5 µg/mL protein, primary screen (AID 1183); conditions: fluorescence 635 nm, higher = more signal
[2] = blood-stage malaria parasite viability loss – strain 3D7, DAPI fluorescence, 100 nL, primary screen (AID 1184);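 note: parasites grown inside human red blood cells in medium with human serum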; conditions: P. falciparum 3D7 growth, 3 d, higher = more signal
[3] = target: Homeobox protein Hox-A13 (Mus musculus) (UniProt Q62424); test: disruptors of Hoxa13 oligonucleotide interaction – biochemical, fluorescence polarization, labeled oligonucleotide, primary screen (AID 1185); conditions: Hoxa13:DNA binding, 15 min, higher = more signal, called active from +8 up or from −8 down
Sequence of Homeobox protein Hox-A13 (Mus musculus) (Q62424 whole entry, looked up): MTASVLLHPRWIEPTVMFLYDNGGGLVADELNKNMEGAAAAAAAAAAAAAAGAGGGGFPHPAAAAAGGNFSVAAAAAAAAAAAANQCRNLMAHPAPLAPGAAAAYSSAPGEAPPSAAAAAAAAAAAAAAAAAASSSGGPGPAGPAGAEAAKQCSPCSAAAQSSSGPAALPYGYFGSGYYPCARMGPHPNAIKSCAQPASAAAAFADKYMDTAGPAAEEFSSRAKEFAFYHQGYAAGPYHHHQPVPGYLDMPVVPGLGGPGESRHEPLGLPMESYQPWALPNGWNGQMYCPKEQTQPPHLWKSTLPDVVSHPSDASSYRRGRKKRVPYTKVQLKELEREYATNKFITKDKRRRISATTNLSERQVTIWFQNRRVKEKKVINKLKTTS

[4] = blockers of DNA damage checkpoint Chk1 activation – imaging, HeLa, hydroxyurea, phospho-Chk1 antibody, percent positive cells, primary screen (AID 1186); conditions: hydroxyurea-induced phospho-Chk1 immunofluorescence imaging, higher = more signal
[5] = blockers of DNA damage checkpoint Chk1 activation – imaging, HeLa, hydroxyurea, phospho-Chk1 nuclear intensity, primary screen (AID 1187); conditions: hydroxyurea-induced phospho-Chk1 immunofluorescence imaging, higher = more signal

| SMILES | composite z-score [1] | composite z-score (XIP peptide (Xip251-270)) | z-score [2] | z-score [3] | z-score [4] | z-score [5] |
| --- | --- | --- | --- | --- | --- | --- |
| CCCCCN1CC=CC23O[C@@H]4/C=C\CCCOC(=O)C4[C@H]2C(=O)N(C(C)CO)[C@@H]3C1=O (some centres not stated) | 0.221 (inactive) | 0.106 | 0.266 | -3.74 (inactive) | -0.107 (inactive) | 0.37 (inactive) |
| CC#CCO[Si](C#Cc1ccccc1)(C(C)C)C(C)C | 0.0308 (inactive) | -0.654 | -0.916 | -1.19 (inactive) | 0.988 (inactive) | 0.598 (inactive) |
| C=CC[C@@]1(C(=O)NCCCOC)N=C(c2ccc(OCCCO)cc2)O[C@@H]1c1ccccc1 | 1.42 (inactive) | 0.805 | -1.95 | -4.75 (inactive) | -0.339 (inactive) | -0.343 (inactive) |
| C=CCNC(=O)[C@@H]1[C@H]2C(=O)O[C@H](c3ccccc3)[C@H](c3ccccc3)N2[C@H](c2ccccc2OCCO)[C@@]12C(=O)Nc1ccc(C#CCCO)cc12 | 0.712 (inactive) | 0.596 | -2.22 | -3.84 (inactive) | -0.38 (inactive) | -0.262 (inactive) |
| C[N+](C)(C)CCCC[C@@H]1NC(=O)[C@@H]2C[C@H](C(=O)NCCCCCCN)[C@H](c3cccc(OCCO)c3)N2C1=O | 1.52 (inactive) | 0.771 | -0.133 | -3.34 (inactive) | -0.529 (inactive) | -0.386 (inactive) |
| CCOC(=O)C1=C[C@@H](c2ccccc2)N(S(=O)(=O)c2ccc(C)cc2)[C@H]1c1ccc(OC)cc1 | 0.138 (inactive) | 0.599 | -1.84 | 0.842 (inactive) | -0.0622 (inactive) | -0.614 (inactive) |
| O=C1OCCC=C[C@H]2OC34C=CCN(Cn5nnc6ccccc65)C(=O)[C@H]3N(CCCO)C(=O)[C@@H]4C12 (some centres not stated) | 2.05 (inactive) | -0.308 | -1.82 | -3.33 (inactive) | -0.628 (inactive) | -0.609 (inactive) |
| CC1CC/C=C\[C@H]2OC34C=CCN(c5ccc(Cl)cc5)C(=O)[C@H]3N(C(C)CO)C(=O)[C@]4(C)C2C(=O)O1 (some centres not stated) | -0.103 (inactive) | -0.279 | -0.111 | -4.76 (inactive) | 0.558 (inactive) | -0.11 (inactive) |
| COc1cccc(C)c1NC(=O)O[C@H]1[C@H](OC(=O)Nc2ccc3c(c2)OCO3)[C@@H](OC(=O)Nc2ccc3c(c2)OCO3)[C@@H](OC)O[C@@H]1CO | 0.519 (inactive) | -0.0963 | -2.44 | -10.8 (active) | -0.088 (inactive) | -0.224 (inactive) |
| CC(c1ccccc1)C(O)C1C=CC2C(=O)N(C)C(=O)C2N1Nc1ccccc1 (configuration not stated) | 0.255 (inactive) | 0.726 | 0.139 | -3.9 (inactive) | 0.378 (inactive) | -0.484 (inactive) |
| COC(=O)C1(CC(C)C)C=C2C(=C(c3ccccc3)C(=O)C2C)CN1 (configuration not stated) | -0.213 (inactive) | 0.758 | -0.104 | -7.47 (inactive) | -0.563 (inactive) | -1.13 (inactive) |
| COCCOC(=O)N1C(=O)[C@@]2(c3ccccc31)[C@H](c1ccc(O)cc1)N1[C@H](c3ccccc3)[C@H](c3ccccc3)OC(=O)[C@H]1[C@@H]2C(=O)N1CCN(c2ncccn2)CC1 | 1.84 (inactive) | 0.787 | -1.16 | -2.14 (inactive) | 0.0666 (inactive) | 0.651 (inactive) |
| CC(C)C(CO)N1C(=O)[C@@H]2C3C(=O)OCCC/C=C\[C@H]3OC23C=CCN(Cn2nnc4ccccc42)C(=O)[C@@H]13 (some centres not stated) | -0.261 (inactive) | 0.348 | 0.596 | -3.97 (inactive) | -0.833 (inactive) | -0.709 (inactive) |
| O=C1N(CCS(=O)(=O)c2ccccc2)c2ccccc2[C@H]2OC(c3ccc(OCCCO)cc3)=N[C@@]12Cc1ccccc1 | 3.13 (inactive) | 0.832 | -1.92 | -0.41 (inactive) | -0.37 (inactive) | 0.158 (inactive) |
| CCOC(=O)C[C@H]1[C@H](OC(=O)c2ccc(C(=O)c3ccccc3)cc2)[C@@H](NC(=O)CC(C)C)c2cc(OCCCO)ccc2N1C(=O)c1ccccc1 | 0.786 (inactive) | 0.671 | 1.38 | -3.51 (inactive) | 0.309 (inactive) | -0.0385 (inactive) |
| CO[C@H]1O[C@H](CO)[C@@H](OC(=O)Nc2ccc3c(c2)OCO3)[C@H](OC(=O)Nc2ccc3c(c2)OCO3)[C@@H]1OC(=O)Nc1ccc2c(c1)OCO2 | 1.12 (inactive) | 0.904 | -2.31 | -4.7 (inactive) | -0.187 (inactive) | -0.119 (inactive) |
| [N-]=[N+]=Nc1ccccc1C[C@@]1(C(=O)NCCN2CCOCC2)N=C(c2ccc(OCCCO)cc2)O[C@@H]1c1ccccc1N=[N+]=[N-] | 0.361 (inactive) | 0.846 | -2.49 | -5.26 (inactive) | -0.303 (inactive) | -0.523 (inactive) |
| C#CCN([C@@H](Cc1ccccc1)C(=O)OC)[C@@H](/C=C/C1CC1)[C@H](O)Cc1ccccc1 | -0.0272 (inactive) | -0.194 | -1.12 | -6.42 (inactive) | -0.121 (inactive) | 0.134 (inactive) |
| COc1ccc(C#Cc2ccc3c(c2)[C@]2(C(=O)N3)[C@H](C(=O)O)[C@H]3C(=O)O[C@H](c4ccccc4)[C@H](c4ccccc4)N3[C@@H]2c2ccc(O)cc2)cc1 | 1.14 (inactive) | -0.516 | -1.47 | -6.25 (inactive) | -0.366 (inactive) | -0.651 (inactive) |
| O=C1OCCC/C=C\[C@H]2OC34C=CCN(c5ccc6ccccc6c5)C(=O)[C@H]3N(CCO)C(=O)[C@@H]4C12 (some centres not stated) | 0.314 (inactive) | -1.38 | -1.05 | -5.35 (inactive) | -0.234 (inactive) | -0.0994 (inactive) |
| CC(C)[Si](C#C[Si](C(C)C)(C(C)C)C(C)C)(O[C@H](c1ccccc1)c1cn(Cc2ccccc2)nn1)C(C)C | -0.464 (inactive) | -0.0753 | -0.122 | 0.371 (inactive) | -0.269 (inactive) | -0.216 (inactive) |
| C=C(/C(=C/C[C@H](OC(C)=O)c1ccc(CO)o1)c1cnc2ccccc2c1)C(C)C | 0.0103 (inactive) | 0.769 | -1.14 | -6.46 (inactive) | -0.136 (inactive) | 0.181 (inactive) |
